HPGD block = HPGD (human) dehydrogenase inhibition; 4.3% of 150,000 active; purified HPGD, NADH fluorescence kinetic, PGE2 substrate; Potency, µM, actives largely listed as inhibitors; P15428; AID 894; active means well fitted inhibition curve with a large enough effect, not every such curve was filed as active; inconclusive means small, poorly fitted or top-dose-only effect, or another doubt; inactive means no such curve, though single readings can be large or run the other way
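NADH formation kinetics: reaction with 30 uM PGE2 and 1 mM NAD+ (final), 20 nM enzyme, Tris-HCl pH 8 with Tween 20, after 15 min compound preincubation at room temperature. Fluorescence change, last versus first of five reads.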
Tau fibril FP = tau fibrillization inhibition (FP); 0.39% of 280,000 active; P10636; K18 P301L tau heparin fibrillization, Alexa594 FP, 6 h; AID 1468; Potency, µM (series often up to 57.7 µM), hits mostly inhibitors; further: nearly all actives have a fitted effect of over 55% in size
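Human tau K18 […] P301L fragment, 15 uM unlabeled plus 0.24 uM Alexa 594-labeled tau (final), with compound and 20 uM heparin in 100 mM sodium acetate pH 7; 6 hr at 37 C, then Alexa 594 FP read.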
NPSR antagonist = blocks cAMP signaling of the human neuropeptide S receptor | 1% of 220,000 active | Q6W5P4 | CHO-NPSR cells, cAMP TR-FRET, antagonist mode | Potency, µM (highest dose often 38.3 µM), most hits filed as inhibitors; further: nearly all actives have a fitted effect of over 50% in size
ALDH1A1 inh = blocks purified human ALDH1A1 activity. Purified ALDH1A1, NADH fluorescence, propionaldehyde substrate. Potency, µM (highest dose often 75.3 µM), hits mostly inhibitors. 7.3% of 220,000 active. AID 1030; active means well fitted inhibition curve with a large enough effect, not every such curve was filed as active; inconclusive means small, poorly fitted or top-dose-only effect, or another doubt; inactive means no such curve, though single readings can be large or run the other way
Target sequence (P00352 whole entry, looked up): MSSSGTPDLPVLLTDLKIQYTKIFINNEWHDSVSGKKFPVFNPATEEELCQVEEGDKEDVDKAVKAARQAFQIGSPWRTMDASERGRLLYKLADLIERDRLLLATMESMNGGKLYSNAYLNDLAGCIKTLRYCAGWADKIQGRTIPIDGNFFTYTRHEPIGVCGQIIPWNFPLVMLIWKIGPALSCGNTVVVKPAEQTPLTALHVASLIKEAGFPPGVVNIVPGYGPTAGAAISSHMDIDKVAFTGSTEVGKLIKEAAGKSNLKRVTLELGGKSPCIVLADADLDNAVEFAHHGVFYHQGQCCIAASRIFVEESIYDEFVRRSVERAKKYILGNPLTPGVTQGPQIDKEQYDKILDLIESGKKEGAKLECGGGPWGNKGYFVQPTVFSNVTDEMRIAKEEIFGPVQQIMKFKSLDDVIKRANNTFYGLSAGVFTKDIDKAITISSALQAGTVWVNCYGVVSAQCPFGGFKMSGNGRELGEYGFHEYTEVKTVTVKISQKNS
Tau fluor cs = counter-screen for tau fibril formation inhibitors; tau K18 P301L Alexa594 fluorescence, heparin fibrillization; Potency, µM (doses to about 57.7 µM); 0.93% of 280,000 active; further: nearly all actives have a fitted effect of over 55% in size
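Human K18 P301L tau (15 uM unlabeled plus 0.24 uM Alexa 594-labeled, final) in 100 mM sodium acetate pH 7 was mixed with compound and 20 uM heparin and incubated 6 hr at 37 C.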
Tau fibril ThT = tau fibrillization inhibition (ThT binding); P10636; recombinant tau K18 P301L (four-repeat tau fragment), heparin-induced fibrillization, ThT fluorescence; Potency, µM (titrated, usually from 57.4 µM), usual class: inhibitors; 2.1% of 270,000 active; AID 1460; further: nearly all actives have a fitted effect of over 55% in size
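Aggregation was driven by heparin (20 uM final) acting on recombinant tau […] bearing P301L in 100 mM sodium acetate pH 7; fibrils were detected with Thioflavin T.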
Hits are given with their value; 0 = inactive; ? = inconclusive; - = no result shown; [ ] = another dose, or the depositor's remark. Rows were chosen to be rich in hits. Some 9.5% of all compounds tested hit in one or more screens of this group. Unless noted, the call rests on the fitted dose curve; in most records, active means well fitted curve in the direction sought with a large enough effect; inconclusive means small, poorly fitted or top-dose-only effect, or another doubt; inactive means no such curve, though single readings can be large; an effect the other way counts as inactive or inconclusive.

SMILES	HPGD block	Tau fibril FP	NPSR antagonist	ALDH1A1 inh	Tau fluor cs	Tau fibril ThT
COc1cc(-c2nnc(SCCOc3ccc(Cl)cc3)o2)cc(OC)c1OC	-	0	-	-	0	0
COc1ccc(/C=C/C(=O)Nc2cccc(S(=O)(=O)NC3=NCCCCC3)c2)cc1	-	0	?	-	?	0
CCCCCCCCC1OC1CCCCCCCC(=O)O (centres undefined)	0	0	-	0	0	0
CC1(C)OC(=O)C(=NNc2ccc(Br)cc2)C(=O)O1	0	0	0	13µM	0	0
Cc1nn(C(=O)COc2ccccc2Br)c(C)c1Sc1ccccc1	-	0	-	-	0	0
COc1ccc(S(=O)(=O)NCC2CCCN(C(=O)c3cccs3)C2)cc1 (centres undefined)	-	0	0	1.1µM	0	0
CN(Cc1ccccc1)c1ccc2cc(S(=O)(=O)N3CCCCC3)ccc2n1	-	0	-	-	0	0
Fc1ccc([C@H]2CCNC[C@H]2COc2ccc3c(c2)OCO3)cc1	0	0	-	?	0	0
COC(=O)c1cc(C)sc1NC(=S)N1CCN(CCc2ccccc2)CC1	-	0	0	14µM	0	?
O=C(CCCOc1ccc(Cl)cc1Cl)n1nnc2ccccc21	8.9µM	0	0	0	0	0
CC(C)(C)c1ccc(S(=O)(=O)N2CCN(c3ncccn3)CC2)cc1	-	0	0	0	0	0
C=CCC(C#Cc1ccc(C)cc1)N(CC)CC (centres undefined)	0	0	0	0	0	0
COc1ccccc1NS(=O)(=O)c1cc(NC(=O)Nc2ccc(Cl)cc2Cl)ccc1N1CCCCC1	?	?	0	?	0	0
CCCCc1nnc(NC(=O)C2CC(=O)N(c3ccc4c(c3)OCCO4)C2)s1 (centres undefined)	0	0	0	0	0	0
O=C(c1ccco1)N1CCN(S(=O)(=O)Cc2ccccc2Cl)CC1	-	0	0	10µM	0	0
Oc1ccc(Br)cc1-c1nc2cnccn2c1NC1CCCCC1	0	?	0	?	14.1µM[quencher]	?
O=C(CN1C(=O)NC2(CCCc3ccccc32)C1=O)Nc1cccc(S(=O)(=O)N2CCCCC2)c1 (centres undefined)	0	0	0	0	?	0
O=C(NCC(c1ccco1)S(=O)(=O)c1cccs1)c1ccccc1 (centres undefined)	-	0	-	-	0	0
COc1ccccc1CNC(=O)C1CCC1	14.1µM	0	0	0	0	0
COc1ccc(-n2nc(C(=O)N(C)c3cccc(C(F)(F)F)c3)c3c4ccccc4n(C)c3c2=O)cc1	-	0	-	-	0	0
CCC(C)/C(C)=N/NC(=O)c1cn(-c2ccccc2)nc1-c1ccccc1 (centres undefined)	0	0	0	6.31µM	0	0
CSc1nc2ccc(NC(=O)C3CCCO3)cc2s1 (centres undefined)	28.2µM	0	0	?	0	0
C=CCCCCCCCC(=O)OC	-	0	0	18µM	0	0
O=C(/C=C/c1ccc([N+](=O)[O-])cc1)N1CCN(c2ccccc2F)CC1	0	0	0	0	0	0
COc1ccc(NCC(=O)n2c(C)c(C)c3ccccc32)cc1	-	0	0	7.94µM	?	?
SMILES	HPGD block	Tau fibril FP	NPSR antagonist	ALDH1A1 inh	Tau fluor cs	Tau fibril ThT
Cc1cc([N+](=O)[O-])ccc1-c1ccc(C2Nc3ccccc3C(=O)N2O)o1 (centres undefined)	?	0	?	?	?	14µM
Nc1c2c(nc3ccc(Br)cc13)N(c1ccccc1)CC2	0	0	0	?	14.1µM[quencher]	?
CN(CC(=O)Nc1ccc(N2CCOCC2)cc1)Cc1c(O)ccc2ccccc12	-	0	0	3.55µM	0	?
Cc1cc(C)c(S(=O)(=O)n2c([N+](=O)[O-])cnc2C)c(C)c1	0	0	0	?	0	0
O=[N+]([O-])c1ccc(N/N=C/c2ccc(O)c(O)c2O)c(S(=O)(=O)N2CCOCC2)c1	-	10µM	0	3.55µM	?	3.98µM
COc1ccc2c(c1)O[C@@H](c1ccc3c(c1)OCO3)[C@H](OC(=O)Nc1ccc(C)c(Br)c1)C2=O	0	?	-	0	?	0
Cc1cccc(S(=O)(=O)Nc2nc3ccccc3nc2Nc2ccc3c(c2)OCO3)c1	?	0	0	?	0	0
CCOC(=O)C1=C(C)NC2=C(C(=O)CCC2)C1c1ccc(N(C)C)cc1 (centres undefined)	0	0	0	28µM	0	0
O=C(CCCc1ccccc1)NCCC1=CCCCC1	-	0	0	?	0	0
